Assay results published in the supplement of paper PMC4954754.
Several values for one entry are separate records, joined by “and”; a condition that tells them apart may be missing. Equal values may be shown once. ± gives the uncertainty stated by the source.

Tested on: HEK293T-Rex XBP1-RLuc
Assay: XBP1-RLuc splicing reporter activation, triplicate, relative to 500 nM thapsigargin (% of thapsigargin); higher = stronger IRE1/XBP1s reporter activation
Conditions: 6.8 µM; 18 h; screen: confirmation
Description: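 HEK293T-Rex cells stably expressing the ERSE-firefly luciferase (BiP promoter, ATF6-preferring) or XBP1-splicing Renilla luciferase (IRE1/XBP1s) reporter, 1536-well plates, compound at 6.8 µM for 18 hr at 37 °C; luminescence read […] and expressed as % activation = 100*(compound - median DMSO)/(median 500 nM thapsigargin - median DMSO). Primary screen was single-pass; confirmation screen in triplicate (mean ± SD).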

Structure (SMILES)	XBP1-RLuc splicing reporter activation
Nc1ccc2nc(-c3ccc(Cl)cc3)[nH]c2c1	8.9 ± 0.25
COc1ccc(/C=C/c2ccc3cccc(OC(C)=O)c3n2)cc1OC(C)=O	6.25 ± 0.81
Fc1ccc(-c2nnc3ccc(N4CCN(c5ccccn5)CC4)nn23)cc1	38.3 ± 2.6
NC(=O)c1c(NC(=O)/C=C/c2ccccc2)sc2c1CCCCC2	6.12 ± 0.94
c1ccc2cc(-c3cnnc(N4CCOCC4)n3)ccc2c1	1.22 ± 0.96
Cc1cc2nc(-c3ccc(SCC#N)nc3)[nH]c2cc1C	2.7 ± 0.91
Cc1ccc(O)c(NC(=O)c2cc(-c3cccnc3)on2)c1	19.8 ± 0.85
N#C/C(=C(/O)c1cc(-c2ccccc2)nc2ccccc12)c1nc2ccccc2[nH]1	9.52 ± 1.4
N#Cc1c(NC(=O)c2ccc3ncsc3c2)sc2c1CCC2	1.45 ± 1.6
Cc1ccn2cc(-c3ccc(O)c(O)c3)nc2c1	17.8 ± 5
O=C1c2cc(O)ccc2-c2ccc(O)cc21	17.8 ± 0.69
Oc1ccc(/C=N/Nc2cccc(Cl)n2)c(O)c1	10.9 ± 0.95
CC(C)NC(=O)c1cc(-c2ccc(O)cc2)on1	18.5 ± 1.6
Cc1ccc(/C=N/NC(=O)c2cccc(Cl)c2)cc1	0.915 ± 0.53
CC(C)CC(c1nnnn1C1CCCC1)N1CCN(C(=O)c2ccco2)CC1 (stereo not drawn)	10.6 ± 2.2
Cc1ccc(/C=C(\C#N)C(=O)Nc2cccc(Cl)c2)o1	0.278 ± 1.4
O=C(c1ccccc1)c1c(O)ccc2c(C(=O)c3ccccc3)c(O)ccc12	15.8 ± 2.8
COc1ccc(N(C(=O)c2ccccc2)S(=O)(=O)c2cc(OC)ccc2OC)cc1	59.2 ± 7.4
N#Cc1c(NC(=O)c2cccc(F)c2)sc2c1CCC2	2 ± 0.56

Structure (SMILES)	XBP1-RLuc splicing reporter activation
N#Cc1c(NC(=O)/C=C/c2ccco2)sc2c1CCCC2	11.3 ± 1.3
COc1c(O)cc2oc(-c3ccc(O)c(O)c3)cc(=O)c2c1O	53.7 ± 3.8
O=[N+]([O-])c1ccc(N/N=C/c2ccccc2O)cc1	2.37 ± 0.96
O=c1cc(-c2ccc(O)c(O)c2)oc2cc(O)cc(O)c12	16.5 and 14.4
CCOc1cccc(C(=O)Nc2ccc(Br)cn2)c1	2.81 ± 1.5
Oc1cccc(Nc2nc(-c3ccc(O)c(O)c3)cs2)c1	17.5 ± 0.67
CCN(CC)c1ccc(NC(=O)c2cccc(OC)c2)cc1	0.922 ± 1.9
OCCNc1nc(Nc2ccc(Br)cc2)nc2ccccc12	23.4 ± 2.2
CC1(C)Cc2ccccc2/C(=C/C(=O)C(=O)N/N=C/c2ccc(O)c(O)c2)N1	16.2 ± 2.9
CCOc1cc(/C=C2/NC(=O)N(Cc3ccc(F)cc3)C2=O)ccc1O	33.6 ± 2.1
O=C(N/N=C\C(Cl)=C\c1ccccc1)c1n[nH]c2c1CCCC2	6.87 ± 1.5
Oc1ccc(-c2cn3ccccc3n2)cc1O	20.8 ± 2
Cc1cc(C)nc(/N=C(\N)Nc2ccc(OCc3ccc(Cl)cc3)cc2)n1	81.2 ± 5.9
COc1cccc(C(=O)/C=C/Nc2cc(C)ccc2O)c1	10.2 ± 0.47
O=C(/C=C/c1ccco1)Nc1ccc(Br)cc1Cl	-0.469 ± 0.9
N#CC1=C(N)Oc2c(ccc3ccccc23)C1c1ccccc1 (stereo not drawn)	14.2 ± 1.1
Cc1ccc(C(=O)Nc2ccccc2N)cc1	14.1 ± 1.3
COc1ccc2oc(=Nc3cc(F)ccc3F)c(C(N)=O)cc2c1	4.22 ± 1
Oc1ccc(-c2csc3nc(-c4ccccc4)nn23)c(O)c1	15.3 ± 1.7
